Test results as given in the supplement of paper PMC8975748.
Structures can show the parent of a compound that is named as a salt. ± gives the standard deviation of the averaged measurements.

Experiments:
[1] = test system: Saccharomyces cerevisiae BY4741 SeMeCo community; experiment: mean cell size (pixel area) (pixels); higher = larger cells; conditions: 10 µM; 24 h; SM minimal medium
In short: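 A fluorescent Saccharomyces cerevisiae BY4741 community carrying four plasmids was used, with each plasmid complementing one auxotrophy and bearing a fluorescent marker. An overnight preculture at OD600 = 1.0 was diluted to OD600 = 0.3, and 70 µl went into 384-well plates acoustically predosed with drug (final 10 µM) in SM medium for 24 h. After paraformaldehyde fixation, cells were imaged by automated confocal microscopy and analysed in Harmony, giving the mean cell pixel area per well. Each value is the average of 3 replicates. Same SeMeCo high-content imaging drug screen: Selleck FDA-approved drugs at 10 µM, 24 h in SM medium, 384-well plates, 3 replicates.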

[2] = test system: Saccharomyces cerevisiae BY4741 SeMeCo community; experiment: z-score of prototroph abundance vs DMSO median; higher = larger share of this subpopulation than in DMSO controls; conditions: 10 µM; 24 h; SM minimal medium; subpopulation (auxotrophy): Prototroph
In short: (§1)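 Subpopulation abundance was reported as a z-score against the median of vehicle wells. The Saccharomyces cerevisiae BY4741 community, carrying four plasmids that each restored one auxotrophy and encoded a distinct fluorescent protein, was grown 24 h in minimal SM medium in 384-well plates holding library drugs at 10 µM final. Cells were paraformaldehyde-fixed and imaged by automated confocal microscopy, with single-auxotroph fluorescent strains used for thresholds and autofluorescence correction.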

[3] = test system: Saccharomyces cerevisiae BY4741 SeMeCo community; experiment: z-score of subpopulation abundance vs DMSO median, subpopulation auxotrophic for L; higher = larger share of this subpopulation than in DMSO controls; conditions: 10 µM; 24 h; SM minimal medium; subpopulation (auxotrophy): L
In short: as §1

[4] = test system: Saccharomyces cerevisiae BY4741 SeMeCo community; experiment: z-score of subpopulation abundance vs DMSO median, subpopulation auxotrophic for U; higher = larger share of this subpopulation than in DMSO controls; conditions: 10 µM; 24 h; SM minimal medium; subpopulation (auxotrophy): U
In short: as §1

[5] = test system: Saccharomyces cerevisiae BY4741 SeMeCo community; experiment: z-score of subpopulation abundance vs DMSO median, subpopulation auxotrophic for H; higher = larger share of this subpopulation than in DMSO controls; conditions: 10 µM; 24 h; SM minimal medium; subpopulation (auxotrophy): H
In short: as §1

[6] = test system: Saccharomyces cerevisiae BY4741 SeMeCo community; experiment: z-score of subpopulation abundance vs DMSO median, subpopulation auxotrophic for LU; higher = larger share of this subpopulation than in DMSO controls; conditions: 10 µM; 24 h; SM minimal medium; subpopulation (auxotrophy): LU
In short: as §1

[7] = test system: Saccharomyces cerevisiae BY4741 SeMeCo community; experiment: z-score of subpopulation abundance vs DMSO median, subpopulation auxotrophic for LM; higher = larger share of this subpopulation than in DMSO controls; conditions: 10 µM; 24 h; SM minimal medium; subpopulation (auxotrophy): LM
In short: as §1

[8] = test system: Saccharomyces cerevisiae BY4741 SeMeCo community; experiment: z-score of subpopulation abundance vs DMSO median, subpopulation auxotrophic for HM; higher = larger share of this subpopulation than in DMSO controls; conditions: 10 µM; 24 h; SM minimal medium; subpopulation (auxotrophy): HM
In short: as §1

[9] = test system: Saccharomyces cerevisiae BY4741 SeMeCo community; experiment: z-score of subpopulation abundance vs DMSO median, subpopulation auxotrophic for HU; higher = larger share of this subpopulation than in DMSO controls; conditions: 10 µM; 24 h; SM minimal medium; subpopulation (auxotrophy): HU
In short: as §1

[10] = test system: Saccharomyces cerevisiae BY4741 SeMeCo community; experiment: z-score of subpopulation abundance vs DMSO median, subpopulation auxotrophic for UM; higher = larger share of this subpopulation than in DMSO controls; conditions: 10 µM; 24 h; SM minimal medium; subpopulation (auxotrophy): UM
In short: as §1

[11] = test system: Saccharomyces cerevisiae BY4741 SeMeCo community; experiment: z-score of subpopulation abundance vs DMSO median, subpopulation auxotrophic for HL; higher = larger share of this subpopulation than in DMSO controls; conditions: 10 µM; 24 h; SM minimal medium; subpopulation (auxotrophy): HL
In short: as §1

[12] = test system: Saccharomyces cerevisiae BY4741 SeMeCo community; experiment: z-score of subpopulation abundance vs DMSO median, subpopulation auxotrophic for HLM; higher = larger share of this subpopulation than in DMSO controls; conditions: 10 µM; 24 h; SM minimal medium; subpopulation (auxotrophy): HLM
In short: as §1

[13] = test system: Saccharomyces cerevisiae BY4741 SeMeCo community; experiment: z-score of subpopulation abundance vs DMSO median, subpopulation auxotrophic for HUM; higher = larger share of this subpopulation than in DMSO controls; conditions: 10 µM; 24 h; SM minimal medium; subpopulation (auxotrophy): HUM
In short: as §1

[14] = test system: Saccharomyces cerevisiae BY4741 SeMeCo community; experiment: z-score of subpopulation abundance vs DMSO median, subpopulation auxotrophic for LUM; higher = larger share of this subpopulation than in DMSO controls; conditions: 10 µM; 24 h; SM minimal medium; subpopulation (auxotrophy): LUM
In short: as §1

[15] = test system: Saccharomyces cerevisiae BY4741 SeMeCo community; experiment: z-score of subpopulation abundance vs DMSO median, subpopulation auxotrophic for HLUM; higher = larger share of this subpopulation than in DMSO controls; conditions: 10 µM; 24 h; SM minimal medium; subpopulation (auxotrophy): HLUM
In short: as §1

[16] = test system: Saccharomyces cerevisiae BY4741 SeMeCo community; experiment: z-score of subpopulation abundance vs DMSO median, subpopulation auxotrophic for M; higher = larger share of this subpopulation than in DMSO controls; conditions: 10 µM; 24 h; SM minimal medium; subpopulation (auxotrophy): M
In short: as §1

Row | Compound | mean cell size [1] | z-score of prototroph abundance [2] | z-score of subpopulation abundance [3] | z-score of subpopulation abundance [4] | z-score of subpopulation abundance [5] | z-score of subpopulation abundance [6] | z-score of subpopulation abundance [7] | z-score of subpopulation abundance [8] | z-score of subpopulation abundance [9] | z-score of subpopulation abundance [10] | z-score of subpopulation abundance [11] | z-score of subpopulation abundance [12] | z-score of subpopulation abundance [13] | z-score of subpopulation abundance [14] | z-score of subpopulation abundance [15] | z-score of subpopulation abundance [16]
1 | Cc1ccnc(NS(=O)(=O)c2ccc(N)cc2)n1 [Sulfamerazine] | 12.5 ± 0.16 | -1.15 | 1.54 | -0.62 | 0.49 | 0.43 | 0.88 | 2 | -0.3 | 0.45 | 0.86 | 0.7 | 0.76 | 0.98 | 0.45 | –
2 | CN1CCN(C2=Nc3ccccc3Oc3ccc(Cl)cc32)CC1 [Loxapine Succinate] | 12.4 ± 0.17 | -0.71 | 1.71 | 0.78 | 0.08 | 1.85 | 0.87 | 0.14 | 0.53 | 0.97 | 1.02 | – | -0.1 | 1.15 | 0.78 | -0.12
3 | CCCCc1oc2ccccc2c1C(=O)c1cc(I)c(OCCN(CC)CC)c(I)c1 [Amiodarone HCl] | 11.3 ± 0.26 | -5.29 | -2.82 | -0.62 | 1.97 | -1.37 | 1.3 | 3.86 | 4.02 | 9.26 | – | – | 4.79 | – | 5.2 | 9.41
4 | CC[C@H](C)C(=O)O[C@H]1C[C@H](O)C=C2C=C[C@H](C)[C@H](CC[C@@H](O)C[C@@H](O)CC(=O)O)[C@H]21 [Pravastatin] | 12.2 ± 0.19 | -1.08 | -0.43 | 1.19 | 0.39 | – | 0.2 | 0.47 | 1.19 | 1.36 | 0.42 | -0.51 | 1.56 | 0.59 | -0.51 | 0.52
5 | CCOC(=O)c1ccc(O)cc1 [Ethylparaben] | 12.5 ± 0.25 | – | -0.33 | 1.83 | -0.25 | 0.65 | -0.67 | – | 1.78 | 1.66 | -0.54 | – | 0.44 | 0.63 | 1.8 | -0.6
6 | O=C(O)c1cc(-c2ccc(F)cc2F)ccc1O [Diflunisal] | 13.1 ± 0.14 | 3.54 | – | – | -1.33 | – | -1.23 | -1.55 | -2.05 | -3.18 | -0.87 | -0.45 | -2.64 | -1.08 | -0.39 | -2.15
7 | Cc1ncc([N+](=O)[O-])n1CC(O)CCl (stereo not given) [Ornidazole] | 12.5 ± 0.26 | 0.34 | – | -0.47 | -0.77 | -0.8 | 0.41 | 0.34 | -0.37 | – | 0.53 | -0.03 | 0.44 | -0.87 | 0.77 | 1.05
8 | N=C(N)NS(=O)(=O)c1ccc(N)cc1 [Sulfaguanidine] | 12.3 ± 0.36 | – | – | -0.5 | -0.42 | – | -0.87 | -0.09 | -0.96 | -0.62 | -0.4 | -1.22 | -1.13 | -0.49 | -1.13 | 0
9 | C[C@@H](O)[C@H]1C(=O)N2C(C(=O)O)=C([C@H]3CCCO3)S[C@H]12 [Faropenem Sodium] | 12.39 ± 0.088 | – | – | 1.08 | 0.32 | 0.29 | -0.23 | 0.48 | 0.81 | 1.27 | 0 | -0.7 | 0.59 | 0.85 | -0.05 | 0.61
10 | C[C@@H]1[C@H](O)[C@@H](C)/C=C/C=C/C=C/C=C/C=C/C=C/C=C/[C@H](O[C@@H]2O[C@H](C)[C@@H](O)[C@H](N)[C@@H]2O)C[C@@H]2O[C@](O)(C[C@@H](O)C[C@@H](O)[C@H](O)CC[C@@H](O)C[C@@H](O)CC(=O)O[C@H]1C)C[C@H](O)[C@H]2C(=O)O [Amphotericin B] | 9.69 ± 0.22 | -19.9 | -2.03 | -0.38 | – | 24.4 | -0.85 | 0.42 | 10.5 | – | 8.48 | – | 75.7 | 29.1 | 163 | -8.72
11 | O=S1(=O)CCN(CN2CCS(=O)(=O)NC2)CN1 [Taurolidine] | 12.5 ± 0.25 | 0.42 | -0.57 | 0.64 | -0.57 | 0.35 | -0.78 | – | 0.18 | – | -1.35 | – | -0.52 | -0.43 | – | -0.34
12 | COc1ccc2c(c1)c(CC(=O)O)c(C)n2C(=O)c1ccc(Cl)cc1 [Indomethacin] | – | 0.27 | 0.48 | – | -0.68 | -0.17 | 0.16 | -1.04 | -0.04 | 1.08 | -0.38 | – | 0.09 | – | -0.35 | -0.33
13 | CC1(C)S[C@@H]2[C@H](NC(=O)[C@H](N)c3ccc(O)cc3)C(=O)N2[C@H]1C(=O)O [Amoxicillin trihydrate] | 12.19 ± 0.082 | -0.1 | 0.15 | 0.03 | -0.05 | – | 0.15 | -0.15 | 0.31 | 0.19 | -0.69 | – | -0.08 | 0.38 | -0.21 | 0.05
14 | Cc1onc(-c2c(F)cccc2Cl)c1C(=O)N[C@@H]1C(=O)N2[C@@H]1SC(C)(C)[C@@H]2C(=O)O [Flucloxacillin sodium] | 12.55 ± 0.1 | -0.59 | – | 0.55 | -0.11 | 0.16 | -0.65 | 0.12 | -0.23 | 0.64 | -0.43 | – | 0.1 | -0.02 | -0.68 | 1.08
